For part of these data: Measured potencies and affinities stand elsewhere. Activity calls are given as the source filed them. Unless noted, how the calls were made is not given here.
Assays:
[1] = antimalarial activity against Dd2 strain (AID 2302;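 active means growth inhibition above 50% at the single 2 µM test dose, taken to imply half-maximal potency below 2 µM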;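 further: 0% = DMSO untreated growth and 100% = chloroquine plus artemisinin killed control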); conditions: P. falciparum Dd2 in RBCs, LDH growth readout, 72 h; at 2 µM; active compounds read high
[2] = HepG2 cytotoxicity, primary screen, cytotoxicity control for P. falciparum antimalarial project, cell-based, ATP luminescence (AID 2303;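 active means inhibition above 50%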;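 further: 0% = DMSO wells and 100% = digitonin-killed cells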); conditions: HepG2 viability, 24-48 h, at 10 µM, active compounds read high
[3] = target: L-lactate dehydrogenase (Plasmodium falciparum (isolate CDC / Honduras)) (UniProt Q27743); assay: PfLDH activity inhibition – cell lysate, 3D7 strain, counter-screen for P. falciparum growth inhibition project (AID 2304);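 further: 0% = vehicle and 100% = reference inhibitor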; conditions: P. falciparum 3D7 crude extract, LDH APAD/NBT absorbance; at 2 µM; active compounds read high
[4] = inhibition of 3D7 malaria parasite growth – strain 3D7 (AID 2306);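 further: 0% = DMSO wells and 100% = chloroquine plus artemisinin control wells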; conditions: P. falciparum 3D7 erythrocytic growth, LDH absorbance, 72 h; at 2 µM; active compounds read high
[5] = target: Calcium-dependent protein kinase 1 (Plasmodium falciparum (isolate 3D7)) (UniProt P62344); assay: PfCDPK1 kinase inhibitors, biochemical, TCAMS library (AID 1159585; cut-off not given, nearly all actives have IC50 up to about 0.98 µM;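 further: inhibitors leave more ATP so luminescence rises with inhibition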); conditions: recombinant PfCDPK1, Kinase-Glo ATP depletion luminescence
[6] = target: Plasmodium falciparum protein kinase 6 (PK6, PF3D7_1337100) (UniProt Q8IDW1); assay: PfPK6 kinase inhibitors, biochemical, TCAMS library (AID 1159586); conditions: recombinant PfPK6, Kinase-Glo ATP depletion luminescence
[7] = target: Protein kinase 7 (PK7), Plasmodium falciparum 3D7 (PF3D7_0213400) (UniProt Q7YTF7); assay: inhibition of Plasmodium PK7 catalytic activity – biochemical, TCAMS antimalarial set, Kinase-Glo luminescence (AID 1159587); conditions: recombinant PfPK7, Kinase-Glo ATP depletion luminescence
[8] = target: Calcium-dependent protein kinase 4 (Plasmodium falciparum (isolate 3D7)) (UniProt Q8IBS5); assay: PfCDPK4 kinase inhibitors, biochemical, TCAMS library (AID 1159588; cut-off not given, nearly all actives have IC50 up to about 0.91 µM); conditions: recombinant PfCDPK4, Kinase-Glo ATP depletion luminescence
Chain of Calcium-dependent protein kinase 4 (Plasmodium falciparum (isolate 3D7)) (Q8IBS5 whole entry, looked up): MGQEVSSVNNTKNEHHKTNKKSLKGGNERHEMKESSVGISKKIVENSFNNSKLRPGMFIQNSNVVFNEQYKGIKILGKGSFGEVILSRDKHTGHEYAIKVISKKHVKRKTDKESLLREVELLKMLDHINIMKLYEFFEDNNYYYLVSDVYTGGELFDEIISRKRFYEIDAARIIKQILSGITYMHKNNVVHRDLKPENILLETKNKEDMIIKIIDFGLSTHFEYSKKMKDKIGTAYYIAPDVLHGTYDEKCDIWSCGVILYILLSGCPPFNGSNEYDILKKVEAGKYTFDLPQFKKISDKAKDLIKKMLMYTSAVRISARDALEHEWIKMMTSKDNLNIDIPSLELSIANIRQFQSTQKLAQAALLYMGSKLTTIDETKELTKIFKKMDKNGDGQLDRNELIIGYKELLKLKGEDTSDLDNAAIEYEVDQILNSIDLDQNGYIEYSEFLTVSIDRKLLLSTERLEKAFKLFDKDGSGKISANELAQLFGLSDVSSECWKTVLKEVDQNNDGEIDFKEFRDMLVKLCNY

Chain of Plasmodium falciparum protein kinase 6 (PK6, PF3D7_1337100) (Q8IDW1 1-305): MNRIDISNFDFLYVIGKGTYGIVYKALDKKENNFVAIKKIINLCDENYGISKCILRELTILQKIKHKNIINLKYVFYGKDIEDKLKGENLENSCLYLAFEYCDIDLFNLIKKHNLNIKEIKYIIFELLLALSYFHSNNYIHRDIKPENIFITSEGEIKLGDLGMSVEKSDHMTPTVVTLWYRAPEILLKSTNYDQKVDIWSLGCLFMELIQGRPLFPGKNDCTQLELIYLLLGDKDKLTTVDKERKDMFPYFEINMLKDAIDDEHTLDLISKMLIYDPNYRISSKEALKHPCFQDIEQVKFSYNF
Chain of Protein kinase 7 (PK7), Plasmodium falciparum 3D7 (PF3D7_0213400) (Q7YTF7 1-343): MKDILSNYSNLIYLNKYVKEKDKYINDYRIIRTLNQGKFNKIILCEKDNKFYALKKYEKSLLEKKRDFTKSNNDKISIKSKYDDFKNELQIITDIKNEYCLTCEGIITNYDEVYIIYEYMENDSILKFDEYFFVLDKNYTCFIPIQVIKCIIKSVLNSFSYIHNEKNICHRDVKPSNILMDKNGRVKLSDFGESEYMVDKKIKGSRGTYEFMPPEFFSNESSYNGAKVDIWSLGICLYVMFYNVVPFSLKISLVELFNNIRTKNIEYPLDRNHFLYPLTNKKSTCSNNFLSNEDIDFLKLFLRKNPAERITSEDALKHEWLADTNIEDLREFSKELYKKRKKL
Chain of Calcium-dependent protein kinase 1 (Plasmodium falciparum (isolate 3D7)) (P62344 whole entry, looked up): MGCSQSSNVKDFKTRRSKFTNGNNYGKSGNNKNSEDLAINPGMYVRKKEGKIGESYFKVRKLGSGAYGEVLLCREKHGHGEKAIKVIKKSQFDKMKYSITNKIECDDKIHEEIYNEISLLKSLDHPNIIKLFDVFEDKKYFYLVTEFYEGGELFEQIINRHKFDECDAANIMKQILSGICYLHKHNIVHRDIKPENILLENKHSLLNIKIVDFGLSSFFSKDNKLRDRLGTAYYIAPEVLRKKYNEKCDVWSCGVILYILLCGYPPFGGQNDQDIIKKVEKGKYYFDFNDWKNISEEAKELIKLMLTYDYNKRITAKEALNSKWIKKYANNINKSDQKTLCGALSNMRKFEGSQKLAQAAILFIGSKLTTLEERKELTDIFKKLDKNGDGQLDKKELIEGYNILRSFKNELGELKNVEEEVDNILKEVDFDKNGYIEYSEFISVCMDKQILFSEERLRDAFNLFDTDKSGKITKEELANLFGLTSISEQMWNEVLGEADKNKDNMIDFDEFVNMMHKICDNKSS
Chain of L-lactate dehydrogenase (Plasmodium falciparum (isolate CDC / Honduras)) (Q27743 whole entry, looked up): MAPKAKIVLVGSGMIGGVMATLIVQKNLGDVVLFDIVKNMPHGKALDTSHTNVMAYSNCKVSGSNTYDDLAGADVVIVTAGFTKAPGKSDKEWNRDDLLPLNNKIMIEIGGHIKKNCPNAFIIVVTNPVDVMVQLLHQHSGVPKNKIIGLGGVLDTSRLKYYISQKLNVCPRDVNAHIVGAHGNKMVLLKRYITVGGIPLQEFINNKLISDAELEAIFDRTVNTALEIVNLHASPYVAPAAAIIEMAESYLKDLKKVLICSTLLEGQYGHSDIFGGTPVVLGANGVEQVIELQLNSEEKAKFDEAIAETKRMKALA

O=C(NCCCCN1CCC(c2ccc(Br)cc2)CC1)c1ccc(NC(=O)c2ccc(Cl)cc2)cc1
active: growth inhibition [1] 86% | growth inhibition [4] 100%
inactive: inhibition [2] 17% | inhibition [3] 0% | outcome [5] | outcome [6] | outcome [7] | outcome [8]

COC(=O)Cn1c(C2CCN(CC3CCC(NC(=O)/C=C/c4ccc(Cl)c(Cl)c4)CC3)CC2)nc2ccccc21 (stereo not drawn)
active: growth inhibition [4] 95%
inactive: growth inhibition [1] 17% | inhibition [2] 12% | inhibition [3] 4% | outcome [5] | outcome [6] | outcome [7] | outcome [8]

CCCCCCCN1CC[C@@H](CCCc2ccnc3ccc(OC)cc23)[C@@H](CNC)C1
active: growth inhibition [1] 95% | growth inhibition [4] 101%
inactive: inhibition [2] 25% | inhibition [3] -2% | outcome [5] | outcome [6] | outcome [7] | outcome [8]

CCOC(=O)C(C)(C)Oc1ccc(CN(Cc2ccc(CC(C)C)cc2)C(=O)Nc2ccc(F)cc2F)c(OC)c1
inactive: inhibition [2] 5% | inhibition [3] -8% | outcome [5] | outcome [6] | outcome [7] | outcome [8]
active: growth inhibition [1] 96% | growth inhibition [4] 97%

COc1ccc(-n2cc(C(=O)c3cc(Br)ccc3O)cc(C#N)c2=O)cc1Cl
active: growth inhibition [4] 99%
inactive: growth inhibition [1] 23% | inhibition [2] 29% | inhibition [3] -5% | outcome [5] | outcome [6] | outcome [7] | outcome [8]

O=C(NC1CCCCC1)N(Cc1cccc(-c2ccc(CNCCc3ccccc3)cc2)c1)C1CCN(Cc2ccccc2)CC1
active: growth inhibition [1] 93% | inhibition [2] 61% | growth inhibition [4] 93%
inactive: inhibition [3] 4% | outcome [5] | outcome [6] | outcome [7] | outcome [8]

CCN(CC)C(=NCCCCCCN=C(/N=C(/N)Nc1ccc(Br)cc1)N(CC)CC)/N=C(/N)Nc1ccc(Br)cc1
inactive: inhibition [2] -7% | inhibition [3] -5% | outcome [5] | outcome [6] | outcome [7] | outcome [8]
active: growth inhibition [1] 95% | growth inhibition [4] 96%

COc1ccc2nccc([C@@H](O)CN3CCC(NC(=O)c4cccc(-c5cc(C)no5)c4)CC3)c2c1
active: growth inhibition [1] 89% | growth inhibition [4] 93%
inactive: inhibition [2] 19% | inhibition [3] 1% | outcome [5] | outcome [6] | outcome [7] | outcome [8]

Oc1ccccc1CNCc1ccc(-c2cnc(N3CCCC(c4ccccc4)C3)nc2)cc1 (stereo not drawn)
inactive: inhibition [2] 6% | inhibition [3] -4% | outcome [5] | outcome [6] | outcome [7] | outcome [8]
active: growth inhibition [1] 84% | growth inhibition [4] 99%

Cc1[nH]c(C)c(-c2ccc(Oc3ccc(OC(F)(F)F)cc3)cc2)c(=O)c1I
active: growth inhibition [1] 96% | growth inhibition [4] 95%
inactive: inhibition [2] 3% | inhibition [3] -3% | outcome [5] | outcome [6] | outcome [7] | outcome [8]

COc1ccc(CNCc2ccc(-c3ccc(-c4nc5ccc(C(F)(F)F)cc5[nH]4)s3)cc2)cc1
inactive: inhibition [2] 38% | inhibition [3] -1% | outcome [5] | outcome [6] | outcome [7] | outcome [8]
active: growth inhibition [1] 98% | growth inhibition [4] 100%

O=C(Nc1ccc(Cl)cc1)Nc1cccc(-c2ccc(-c3nc4ccc(F)cc4[nH]3)cc2)c1
active: growth inhibition [1] 99% | inhibition [2] 73% | growth inhibition [4] 101%
inactive: inhibition [3] -1% | outcome [5] | outcome [6] | outcome [7] | outcome [8]

CN(C(=O)C(C)(C)Oc1ccc(Cl)cc1)C1CCN(CCCCCNC(=O)/C=C/c2ccc(Cl)c(Cl)c2)CC1
inactive: growth inhibition [1] 26% | inhibition [3] 0% | outcome [5] | outcome [6] | outcome [7] | outcome [8]
active: inhibition [2] 86% | growth inhibition [4] 96%

c1ccc2[nH]c(-c3ccc(-c4ccc(CN5CCN(CCN6CCOCC6)CC5)cc4)s3)nc2c1
inactive: inhibition [2] 39% | inhibition [3] -2% | outcome [5] | outcome [6] | outcome [7] | outcome [8]
active: growth inhibition [1] 100% | growth inhibition [4] 100%

COc1ccc2c(NN=Cc3ccccc3F)ccnc2c1
active: growth inhibition [1] 99% | growth inhibition [4] 98%
inactive: inhibition [2] 15% | inhibition [3] 0% | outcome [5] | outcome [6] | outcome [7] | outcome [8]

C[C@@H](NC(=O)c1nn(-c2ccc(Cl)cc2)c(=O)c2ccccc12)C(C)(C)C
inactive: growth inhibition [1] 20% | inhibition [2] 7% | inhibition [3] -2% | outcome [5] | outcome [6] | outcome [7] | outcome [8]
active: growth inhibition [4] 95%

O=C(c1cc(-c2ccccc2)n[nH]1)N1CCN(S(=O)(=O)c2ccc(Cl)s2)CC1
active: growth inhibition [1] 81% | growth inhibition [4] 88%
inactive: inhibition [2] 9% | inhibition [3] 1% | outcome [5] | outcome [6] | outcome [7] | outcome [8]

CC1=C(C(=O)Nc2cc3cn[nH]c3cc2F)C(c2ccc(Cl)c(NS(C)(=O)=O)c2)CC(=O)N1 (stereo not drawn)
inactive: inhibition [2] 2% | inhibition [3] -1% | outcome [5] | outcome [6] | outcome [7] | outcome [8]
active: growth inhibition [1] 98% | growth inhibition [4] 88%

O=C(Nc1ccc(-c2nc3ccccc3[nH]2)cc1)c1ccc(N2CCCC2)c([N+](=O)[O-])c1
active: growth inhibition [1] 95% | growth inhibition [4] 100%
inactive: inhibition [2] 43% | inhibition [3] -1% | outcome [5] | outcome [6] | outcome [7] | outcome [8]

O=C(/C=C/c1ccc(Cl)c(Cl)c1)NCCCCCN1CCC(C(=O)Nc2ccc(Cl)cc2)CC1
inactive: growth inhibition [1] -1% | inhibition [2] 42% | inhibition [3] 8% | outcome [5] | outcome [6] | outcome [7] | outcome [8]
active: growth inhibition [4] 100%

Cc1cccc2[nH]c(-c3ccc(-c4ccc(C(=O)NCCN5CCCC5)cc4)cc3)nc12
active: growth inhibition [1] 77% | growth inhibition [4] 101%
inactive: inhibition [2] 25% | inhibition [3] 3% | outcome [5] | outcome [6] | outcome [7] | outcome [8]

CS(=O)(=O)CCNC(=O)c1ccc(-c2cc3c(Nc4ccc5c(cnn5Cc5ccccc5)c4)ncnc3cn2)o1
active: growth inhibition [4] 97%
inactive: growth inhibition [1] 46% | inhibition [2] 6% | inhibition [3] -1% | outcome [5] | outcome [6] | outcome [7] | outcome [8]

O=C(Nc1ccc(-c2nc3ccccc3[nH]2)cc1)c1cccc(S(=O)(=O)N2CCCC2)c1
inactive: inhibition [2] 0% | inhibition [3] -5% | outcome [5] | outcome [6] | outcome [7] | outcome [8]
active: growth inhibition [1] 64% | growth inhibition [4] 100%

CS(=O)(=O)CCNCc1nc(-c2ccc3c(Nc4ccc(F)c(O)c4)ccnc3c2)cs1
active: growth inhibition [1] 84% | growth inhibition [4] 95%
inactive: inhibition [2] -10% | inhibition [3] 3% | outcome [5] | outcome [6] | outcome [7] | outcome [8]

COc1ccc(O)c(-c2sc(N=C(N)N)nc2-c2ccccc2)c1
active: growth inhibition [1] 96% | growth inhibition [4] 101%
inactive: inhibition [2] 2% | inhibition [3] -2% | outcome [5] | outcome [6] | outcome [7] | outcome [8]

COc1ccc(-c2ccc([N+](=O)[O-])cc2C(=O)NCC(C)Oc2ccc(C(F)(F)F)cc2)cc1 (stereo not drawn)
inactive: inhibition [2] 6% | inhibition [3] 5% | outcome [5] | outcome [6] | outcome [7] | outcome [8]
active: growth inhibition [1] 81% | growth inhibition [4] 102%

O=C(NC1CCCc2ccccc21)[C@@H]1CCCN1C(=O)c1ccc(O)c(-c2ccc(Cl)c(Cl)c2)c1 (stereo partly drawn)
active: growth inhibition [1] 99% | growth inhibition [4] 99%
inactive: inhibition [2] -6% | inhibition [3] -2% | outcome [5] | outcome [6] | outcome [7] | outcome [8]

Cc1ccc(S(=O)(=O)n2nccc2-c2c(-c3ccc(Cl)cc3)noc2C)cc1
inactive: inhibition [2] -1% | inhibition [3] -2% | outcome [5] | outcome [6] | outcome [7] | outcome [8]
active: growth inhibition [1] 97% | growth inhibition [4] 97%

NC1CCN(CCNCc2cccc(-c3ccc(-c4nc5ccc(C(F)(F)F)cc5[nH]4)cc3)c2)C1 (stereo not drawn)
inactive: inhibition [2] 19% | inhibition [3] 1% | outcome [5] | outcome [6] | outcome [7] | outcome [8]
active: growth inhibition [1] 75% | growth inhibition [4] 98%

CC(C)NCc1ccc(-c2ccc(NC(=O)c3cccc(C#N)c3)cc2)cc1
inactive: inhibition [2] 40% | inhibition [3] -2% | outcome [5] | outcome [6] | outcome [7] | outcome [8]
active: growth inhibition [1] 77% | growth inhibition [4] 99%

CC(C)C[C@H](NC(=O)[C@H](Cc1ccccc1)N(C[C@H](Cc1ccccc1)NC(=O)OC(C)(C)C)C(=O)C(F)(F)F)C(=O)NC1CCN(Cc2ccccc2)CC1
active: growth inhibition [1] 82% | growth inhibition [4] 92%
inactive: inhibition [2] 13% | inhibition [3] -5% | outcome [5] | outcome [6] | outcome [7] | outcome [8]

Cc1ccc(-c2nc3ccc(C(=O)NC4CCN(Cc5ccccc5)CC4)cc3[nH]2)cc1
active: growth inhibition [1] 53% | growth inhibition [4] 100%
inactive: inhibition [2] 20% | inhibition [3] -4% | outcome [5] | outcome [6] | outcome [7] | outcome [8]

CCC(CC)n1cc2c(ccc3nc(N)nc(N)c32)n1
inactive: growth inhibition [1] -2% | inhibition [3] 4% | outcome [5] | outcome [6] | outcome [7] | outcome [8]
active: inhibition [2] 61% | growth inhibition [4] 91%

Cc1cc(NC2CCCC2)nc(Nc2ccccc2F)n1
active: growth inhibition [1] 53% | growth inhibition [4] 97%
inactive: inhibition [2] 24% | inhibition [3] -2% | outcome [5] | outcome [6] | outcome [7] | outcome [8]

O=C(Nc1cccc(-c2cccc(-c3nc4ccccc4[nH]3)c2)c1)c1csnn1
inactive: growth inhibition [1] 27% | inhibition [2] 31% | inhibition [3] 5% | outcome [5] | outcome [6] | outcome [7] | outcome [8]
active: growth inhibition [4] 90%

CC(=O)N1N=C(c2[nH]c3ccc(Br)cc3c2C)OC1c1ccccc1 (stereo not drawn)
inactive: inhibition [2] 8% | inhibition [3] 0% | outcome [5] | outcome [6] | outcome [7] | outcome [8]
active: growth inhibition [1] 68% | growth inhibition [4] 86%
